The full ranking holds about 33,000 sequences; the median of “E-score (-0.5 to 0.5)” is about -0.01, and the highest 2% start at about 0.26. This excerpt belongs to a sample that is enriched for the highest values.
Target: Ste12 (UniProt P13574)
Assay: PBM E-score (8-mer binding enrichment) (E-score (-0.5 to 0.5)); higher = stronger / more preferred TF binding
Details: protein concentration: 200 nM; construct: GST-DNA-binding domain
How it was run: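 Each ungapped eight-base word and its reverse complement, pooled, received an E-score from the Universal PBM Analysis Suite. Underlying scans, normalised with masliner, recorded fluorescent anti-GST bound to GST-tagged yeast transcription factors. These were applied at about 100-200 nM to universal all-10-mer Agilent arrays double-stranded by primer extension.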

UniProt P13574, sequence (P13574 whole entry): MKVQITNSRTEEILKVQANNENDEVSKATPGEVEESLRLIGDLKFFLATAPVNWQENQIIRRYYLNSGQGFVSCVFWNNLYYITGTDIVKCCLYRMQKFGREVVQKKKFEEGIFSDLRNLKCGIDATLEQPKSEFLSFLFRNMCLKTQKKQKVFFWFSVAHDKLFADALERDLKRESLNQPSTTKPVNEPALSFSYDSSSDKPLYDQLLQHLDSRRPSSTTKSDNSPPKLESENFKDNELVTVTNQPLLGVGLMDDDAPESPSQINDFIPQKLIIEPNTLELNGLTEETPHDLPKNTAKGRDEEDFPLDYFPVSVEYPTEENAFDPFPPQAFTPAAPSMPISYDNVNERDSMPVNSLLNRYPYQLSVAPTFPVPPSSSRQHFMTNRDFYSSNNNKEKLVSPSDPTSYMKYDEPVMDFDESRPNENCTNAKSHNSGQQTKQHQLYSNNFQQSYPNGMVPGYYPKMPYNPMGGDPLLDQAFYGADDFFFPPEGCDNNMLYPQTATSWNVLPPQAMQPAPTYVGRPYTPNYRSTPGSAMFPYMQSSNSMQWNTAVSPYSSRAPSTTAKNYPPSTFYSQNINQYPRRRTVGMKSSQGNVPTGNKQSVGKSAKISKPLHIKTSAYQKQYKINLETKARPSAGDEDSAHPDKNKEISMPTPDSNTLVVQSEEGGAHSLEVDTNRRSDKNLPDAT

Point of comparison: CTAAAATA, “PBM E-score” value 0.181. Against it:
- AGCTGGGG — lower, -0.136
- ACCCAGGT — lower, -0.218
- CCAAGAAC — lower, -0.11
- CGCCAACA — lower, -0.0261
- GCACATCA — lower, -0.00042
- GCCCCCAA — lower, -0.0804
- TAAAAATA — higher, 0.318
- ATAAAATA — higher, 0.257
- AAAAAATA — higher, 0.267
- GTAAAATA — lower, 0.131
- CAAAAATG — higher, 0.182
- GAAAAATA — higher, 0.217
- TATAAATA — higher, 0.228
- CCAAAATA — higher, 0.21
- CAAAAATA — higher, 0.346
- CATAAATA — higher, 0.268
- AATAAATA — higher, 0.21
- GCCTAAAA — lower, -0.0428
- CATCCCAA — lower, 0.0892
- CTCAACTC — lower, 0.141
- ATGACTAG — lower, -0.183
- ACACATCC — lower, -0.0267
- GTTCACCA — lower, -0.0697
- TCCCTCCA — lower, -0.191
- ATATTGAT — higher, 0.248
- AAATCTTC — lower, 0.0263
- GAGGTAGC — lower, -0.239
- CAGGGTTC — lower, -0.0459
- AAACGCGT — higher, 0.255
- CAACGCGG — lower, -0.0344
- AAACGCGG — higher, 0.264
- CGCCGTCA — lower, 0.0459
- ACTCTGCT — lower, -0.0783
- GATATTGC — lower, 0.0418
- ACAATCCG — lower, -0.0367
- CCAATCCG — higher, 0.281
- CCAATCCC — lower, 0.104
- GGCTACCC — lower, -0.285
- GGGGCGTA — higher, 0.282
- CGGGCGGA — lower, -0.012
- GGGGCGGA — higher, 0.404
- CGGGCGTA — lower, -0.0442
- AGGGCGTA — lower, -0.176
- AGGGCGGA — lower, -0.248
- CGCTCCAG — lower, 0.0315
- CAACCTGC — lower, 0.0657
- CCTGCAGG — lower, -0.16
- AAAAGTTT — higher, 0.283
- AAAAGTAA — higher, 0.287
- AAAAGTTC — lower, 0.0553
- AAAAGTTG — lower, 0.127
- AAAAGTGG — lower, 0.139
- CAAAGTAA — lower, 0.125
- AAAAGTAT — lower, 0.178
- AAAAGTGT — lower, 0.0304
- AAAAGTGA — higher, 0.267
- CAACAGCC — lower, -0.0347
- TATCGAAA — higher, 0.258
- GAGTATCC — lower, -0.127
- AGGTAGAG — lower, -0.0159
- CGCTGGCA — lower, 0.00792
- TCACCAAA — lower, 0.177
- CCAGCAGG — lower, -0.107
- ATGATGGG — lower, -0.0865
- CCGAAAAA — higher, 0.269
- GCGAAACA — lower, 0.134
- CCGAAAAG — higher, 0.235
- CCGAAAAC — lower, 0.0124
- TCGAAAAA — higher, 0.238
- ACGAAACT — lower, 0.127
- CCGAAACA — higher, 0.376
- ACGAAACA — higher, 0.327
- CCGAAACC — lower, 0.142
- CCGAAACG — lower, 0.152
- ACGAAACC — higher, 0.242
- TCGAAACA — higher, 0.395
- ATTTTTGC — higher, 0.236
- CCTCTAGA — lower, -0.134
- ATTCGCGA — lower, 0.0844
- ATAGACTC — lower, -0.133
- CAGCTTAC — lower, 0.0225
- AAGACATG — lower, -0.137
- GCCTGGGA — lower, -0.23
- TACCTGGA — lower, -0.0387
- TCCCGCAA — lower, 0.18
- ACATAGGA — lower, -0.0111
- ATTTAGGA — lower, -0.039
- ACAGAATA — lower, 0.0915
- CTCGCAGC — lower, 0.0324
- ACGAAACG — higher, 0.31
- AAGAAACA — higher, 0.285
- CAGAAACA — lower, 0.156
- ACGAAAAG — lower, 0.16
- ACGAAAGG — lower, 0.0336
- AAGAAACT — lower, 0.172
- GGTCCATA — lower, -0.111
- AAGCAATA — lower, 0.0028
- ACGGCATG — lower, -0.107
- GAGGTAAC — lower, 0.0397
- CAGGTAAA — higher, 0.248
- GAGGTAAA — higher, 0.334
- GAGCTGGC — lower, -0.0837
- AATATATA — higher, 0.22
- AAAATATC — lower, 0.147
- AATATATT — higher, 0.326
- AAAATATT — higher, 0.266
- AAAATATG — higher, 0.241
- AGTATATA — higher, 0.295
- AGTATATG — lower, 0.143
- AGTATATC — lower, -0.0122

— the supplement of paper PMC3334620
